# Measured values from PMC7862700, “An all-to-all approach to the identification of sequence-specific readers for epigenetic DNA modifications on cytosine”.
# How the values were obtained:
# Experiment in all cases: DAPPL (digital affinity profiling via proximity ligation, sequencing); 10 mM Tris-HCl pH 7.5, 50 mM NaCl, 1 mM DTT, 4% glycerol, room temperature, 30 min; GST-TFs on glutathione beads, 16-mer random dsDNA library, 0.1% formaldehyde crosslink after washing; high values mean tight binding
# FLI1 = target: T1, FLI1 (Homo sapiens, UniProt Q01543 1-452); details: protein: recombinant; tags: N-terminal GST; dsDNA, one strand shown
# T1 sequence: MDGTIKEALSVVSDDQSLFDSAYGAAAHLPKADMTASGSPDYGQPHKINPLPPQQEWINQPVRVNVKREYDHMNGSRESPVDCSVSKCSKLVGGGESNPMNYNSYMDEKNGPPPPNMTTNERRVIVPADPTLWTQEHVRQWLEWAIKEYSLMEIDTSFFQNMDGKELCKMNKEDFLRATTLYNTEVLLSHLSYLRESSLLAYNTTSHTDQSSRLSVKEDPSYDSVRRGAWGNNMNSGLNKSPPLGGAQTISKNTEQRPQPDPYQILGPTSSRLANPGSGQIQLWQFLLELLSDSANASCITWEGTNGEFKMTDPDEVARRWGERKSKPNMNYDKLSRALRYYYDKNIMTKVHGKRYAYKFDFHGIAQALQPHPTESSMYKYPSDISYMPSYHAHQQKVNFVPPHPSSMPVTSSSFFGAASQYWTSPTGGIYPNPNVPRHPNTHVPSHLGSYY
# In short: (§1)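 A tag-only sample was pooled with DNA-barcoded human transcription factors that had been expressed in yeast as GST fusions and captured on glutathione beads. The pools were incubated for 30 min at room temperature with 200 nmole of a random double-stranded 16-mer DNA library in Tris/NaCl/DTT/glycerol buffer, then washed, crosslinked with 0.1% formaldehyde, proximity-ligated (BsaI/T4 ligase, 1 h, 37 °C), PCR-amplified and sequenced on an Illumina NextSeq500. Binding signal is each hexamer's read frequency for a factor divided by its frequency for the tag-only sample.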
# ELK1 = target: T2, ELK1 (Homo sapiens, UniProt P19419 1-428); details: protein: recombinant; tags: N-terminal GST; dsDNA, one strand shown
# T2 sequence: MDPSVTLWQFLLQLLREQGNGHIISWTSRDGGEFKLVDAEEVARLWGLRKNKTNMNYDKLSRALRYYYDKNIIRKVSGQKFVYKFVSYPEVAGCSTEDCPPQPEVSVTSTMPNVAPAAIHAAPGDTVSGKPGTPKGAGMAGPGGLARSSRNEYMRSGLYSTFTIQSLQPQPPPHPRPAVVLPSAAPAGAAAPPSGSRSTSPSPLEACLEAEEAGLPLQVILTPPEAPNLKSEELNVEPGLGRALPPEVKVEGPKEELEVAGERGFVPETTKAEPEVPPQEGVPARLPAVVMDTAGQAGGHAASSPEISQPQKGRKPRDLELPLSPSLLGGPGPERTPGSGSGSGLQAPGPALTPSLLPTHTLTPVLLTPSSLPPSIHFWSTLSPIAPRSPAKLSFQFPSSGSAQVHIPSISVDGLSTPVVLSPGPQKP
# In short: as §1
# GABPA = target: T3, GABPA (Homo sapiens, UniProt Q06546 1-454); details: protein: recombinant; tags: N-terminal GST; dsDNA, one strand shown
# T3 sequence: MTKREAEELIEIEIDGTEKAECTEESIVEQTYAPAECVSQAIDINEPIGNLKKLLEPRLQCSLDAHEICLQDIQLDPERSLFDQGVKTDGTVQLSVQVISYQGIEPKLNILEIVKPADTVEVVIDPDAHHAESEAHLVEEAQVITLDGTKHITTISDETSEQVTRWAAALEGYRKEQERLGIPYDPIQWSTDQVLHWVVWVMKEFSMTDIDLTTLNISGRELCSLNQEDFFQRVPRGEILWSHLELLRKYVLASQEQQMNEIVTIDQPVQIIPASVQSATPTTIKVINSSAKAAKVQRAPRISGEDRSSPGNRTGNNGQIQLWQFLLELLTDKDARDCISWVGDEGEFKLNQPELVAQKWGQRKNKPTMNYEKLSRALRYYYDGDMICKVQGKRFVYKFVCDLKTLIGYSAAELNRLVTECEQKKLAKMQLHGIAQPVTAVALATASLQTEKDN
# In short: as §1
# ERG = target: T4, ERG (Homo sapiens, UniProt P11308 1-479); details: protein: recombinant; tags: N-terminal GST; dsDNA, one strand shown
# T4 sequence: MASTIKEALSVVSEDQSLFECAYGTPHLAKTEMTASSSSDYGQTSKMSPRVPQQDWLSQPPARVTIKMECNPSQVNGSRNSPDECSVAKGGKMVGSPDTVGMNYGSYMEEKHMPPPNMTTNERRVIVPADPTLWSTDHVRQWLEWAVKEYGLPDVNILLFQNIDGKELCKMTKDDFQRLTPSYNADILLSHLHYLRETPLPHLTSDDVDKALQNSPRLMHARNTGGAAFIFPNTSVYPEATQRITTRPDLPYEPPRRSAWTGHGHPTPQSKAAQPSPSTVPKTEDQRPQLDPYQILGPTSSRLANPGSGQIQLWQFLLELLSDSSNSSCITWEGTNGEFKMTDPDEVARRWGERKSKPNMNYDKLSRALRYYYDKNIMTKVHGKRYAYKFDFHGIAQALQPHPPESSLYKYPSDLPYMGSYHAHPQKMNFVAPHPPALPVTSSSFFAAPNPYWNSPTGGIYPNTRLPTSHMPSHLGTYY
# In short: as §1
# ELF1 = ELF1 (Homo sapiens, UniProt P32519 1-619); details: protein: recombinant; tags: N-terminal GST; dsDNA, one strand shown
# In short: as §1
# EHF = target: T5, EHF (Homo sapiens, UniProt Q9NZC4 1-300); details: protein: recombinant; tags: N-terminal GST; dsDNA, one strand shown
# T5 sequence: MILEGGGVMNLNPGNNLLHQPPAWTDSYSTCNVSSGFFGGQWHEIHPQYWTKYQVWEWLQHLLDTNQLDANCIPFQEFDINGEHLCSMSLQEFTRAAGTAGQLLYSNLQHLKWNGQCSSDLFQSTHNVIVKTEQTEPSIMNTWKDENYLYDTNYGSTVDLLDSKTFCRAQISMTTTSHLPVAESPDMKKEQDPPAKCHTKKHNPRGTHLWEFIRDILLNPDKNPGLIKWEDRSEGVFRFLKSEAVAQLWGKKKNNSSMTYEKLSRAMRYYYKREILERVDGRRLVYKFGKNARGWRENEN
# In short: as §1
# SPI1 = SPI1 (Homo sapiens, UniProt P17947 1-270); details: protein: recombinant; tags: N-terminal GST; dsDNA, one strand shown
# In short: as §1
# SPIB = SPIB (Homo sapiens, UniProt Q01892 1-262); details: protein: recombinant; tags: N-terminal GST; dsDNA, one strand shown
# In short: as §1
# ELK3 = target: T6, ELK3 (Homo sapiens, UniProt P41970 1-407); details: protein: recombinant; tags: N-terminal GST; dsDNA, one strand shown
# T6 sequence: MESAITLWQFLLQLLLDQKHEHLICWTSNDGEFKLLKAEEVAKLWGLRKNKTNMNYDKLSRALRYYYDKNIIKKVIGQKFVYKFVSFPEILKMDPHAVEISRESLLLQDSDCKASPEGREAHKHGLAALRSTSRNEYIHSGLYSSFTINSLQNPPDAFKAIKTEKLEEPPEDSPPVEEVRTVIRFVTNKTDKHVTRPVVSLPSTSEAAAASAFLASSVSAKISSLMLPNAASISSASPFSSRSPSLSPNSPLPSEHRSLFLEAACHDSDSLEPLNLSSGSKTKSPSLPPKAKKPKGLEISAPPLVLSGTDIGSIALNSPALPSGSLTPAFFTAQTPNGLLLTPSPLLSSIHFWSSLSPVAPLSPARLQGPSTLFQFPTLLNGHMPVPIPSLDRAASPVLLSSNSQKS
# In short: as §1
# FEV = target: T7, FEV (Homo sapiens, UniProt Q99581 1-238); details: protein: recombinant; tags: N-terminal GST; dsDNA, one strand shown
# T7 sequence: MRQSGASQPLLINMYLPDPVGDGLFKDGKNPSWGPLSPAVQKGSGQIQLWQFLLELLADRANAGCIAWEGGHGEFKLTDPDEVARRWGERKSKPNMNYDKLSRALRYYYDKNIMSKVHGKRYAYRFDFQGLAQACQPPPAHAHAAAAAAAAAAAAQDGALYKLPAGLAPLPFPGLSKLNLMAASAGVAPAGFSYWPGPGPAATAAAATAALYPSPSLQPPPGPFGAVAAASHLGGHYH
# In short: as §1
# ETV5 = ETV5 (Homo sapiens, UniProt P41161 1-510); details: protein: recombinant; tags: N-terminal GST; dsDNA, one strand shown
# In short: as §1
# HSF1 = HSF1 (Homo sapiens, UniProt Q00613 1-529); details: protein: recombinant; tags: N-terminal GST; chain copies: 3; dsDNA, one strand shown
# In short: as §1
# SPIC = target: T8, SPIC (Homo sapiens, UniProt Q8N5J4 1-248); details: protein: recombinant; tags: N-terminal GST; dsDNA, one strand shown
# T8 sequence: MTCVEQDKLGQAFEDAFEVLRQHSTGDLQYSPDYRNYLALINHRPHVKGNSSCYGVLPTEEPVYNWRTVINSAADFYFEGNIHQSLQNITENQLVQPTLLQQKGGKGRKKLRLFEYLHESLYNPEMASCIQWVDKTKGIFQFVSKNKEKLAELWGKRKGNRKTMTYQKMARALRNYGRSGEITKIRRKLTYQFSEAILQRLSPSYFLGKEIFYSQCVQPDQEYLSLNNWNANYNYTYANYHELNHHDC
# In short: as §1
# ELF4 = ELF4 (Homo sapiens, UniProt Q99607 1-663); details: protein: recombinant; tags: N-terminal GST; dsDNA, one strand shown
# In short: as §1
# ELK4 = target: T9, ELK4 (Homo sapiens, UniProt P28324-2 1-405); details: protein: recombinant; tags: N-terminal GST; dsDNA, one strand shown
# T9 sequence: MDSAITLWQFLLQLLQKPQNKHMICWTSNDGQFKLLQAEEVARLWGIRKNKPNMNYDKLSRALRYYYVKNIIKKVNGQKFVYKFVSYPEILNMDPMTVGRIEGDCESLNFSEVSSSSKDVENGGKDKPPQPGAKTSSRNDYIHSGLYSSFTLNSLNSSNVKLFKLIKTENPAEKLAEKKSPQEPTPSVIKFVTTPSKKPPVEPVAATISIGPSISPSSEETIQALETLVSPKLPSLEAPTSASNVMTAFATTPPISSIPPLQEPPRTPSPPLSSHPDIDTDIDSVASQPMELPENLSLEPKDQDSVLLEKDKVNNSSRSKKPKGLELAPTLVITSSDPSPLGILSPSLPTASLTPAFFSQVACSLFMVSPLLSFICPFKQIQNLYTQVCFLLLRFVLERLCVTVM
# In short: as §1
# ETV2 = target: T10, ETV2 (Homo sapiens, UniProt O00321 1-342); details: protein: recombinant; tags: N-terminal GST; dsDNA, one strand shown
# T10 sequence: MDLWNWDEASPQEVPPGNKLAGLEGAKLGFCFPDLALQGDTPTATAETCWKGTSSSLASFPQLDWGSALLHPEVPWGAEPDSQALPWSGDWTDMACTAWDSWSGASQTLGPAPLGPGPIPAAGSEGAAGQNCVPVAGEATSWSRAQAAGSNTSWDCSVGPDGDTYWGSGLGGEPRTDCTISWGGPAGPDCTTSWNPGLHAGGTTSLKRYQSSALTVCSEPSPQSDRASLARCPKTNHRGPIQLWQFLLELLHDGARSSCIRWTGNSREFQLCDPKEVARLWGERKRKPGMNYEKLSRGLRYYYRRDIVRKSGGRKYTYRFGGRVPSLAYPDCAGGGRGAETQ
# In short: as §1
# ELF3 = target: T11, ELF3 (Homo sapiens, UniProt P78545 1-371); details: protein: recombinant; tags: N-terminal GST; dsDNA, one strand shown
# T11 sequence: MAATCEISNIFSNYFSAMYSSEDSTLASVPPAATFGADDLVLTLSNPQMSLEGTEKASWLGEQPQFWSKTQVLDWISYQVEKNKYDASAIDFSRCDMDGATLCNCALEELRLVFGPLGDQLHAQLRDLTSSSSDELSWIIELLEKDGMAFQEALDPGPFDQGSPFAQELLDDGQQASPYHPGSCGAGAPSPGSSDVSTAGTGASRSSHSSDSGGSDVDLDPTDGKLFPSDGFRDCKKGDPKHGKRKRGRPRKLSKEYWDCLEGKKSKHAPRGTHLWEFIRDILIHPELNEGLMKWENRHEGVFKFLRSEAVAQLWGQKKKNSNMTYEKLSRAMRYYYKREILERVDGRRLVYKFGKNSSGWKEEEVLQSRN
# In short: as §1
# CRX = CRX (Homo sapiens, UniProt O43186 1-299); details: protein: recombinant; tags: N-terminal GST; dsDNA, one strand shown
# In short: as §1
# ETV1 = ETV1 (Homo sapiens, UniProt P50549 1-477); details: protein: recombinant; tags: N-terminal GST; dsDNA, one strand shown
# In short: as §1
# CRX, sequence (O43186 whole entry): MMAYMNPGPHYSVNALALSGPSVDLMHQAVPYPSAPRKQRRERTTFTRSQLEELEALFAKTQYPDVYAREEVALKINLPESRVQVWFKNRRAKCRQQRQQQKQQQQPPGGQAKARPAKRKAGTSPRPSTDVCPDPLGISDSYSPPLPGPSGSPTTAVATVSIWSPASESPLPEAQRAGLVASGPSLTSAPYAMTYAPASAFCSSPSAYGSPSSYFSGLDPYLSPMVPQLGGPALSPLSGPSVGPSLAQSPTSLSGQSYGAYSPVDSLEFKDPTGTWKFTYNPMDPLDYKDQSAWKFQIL
# ETV1, sequence (P50549 whole entry): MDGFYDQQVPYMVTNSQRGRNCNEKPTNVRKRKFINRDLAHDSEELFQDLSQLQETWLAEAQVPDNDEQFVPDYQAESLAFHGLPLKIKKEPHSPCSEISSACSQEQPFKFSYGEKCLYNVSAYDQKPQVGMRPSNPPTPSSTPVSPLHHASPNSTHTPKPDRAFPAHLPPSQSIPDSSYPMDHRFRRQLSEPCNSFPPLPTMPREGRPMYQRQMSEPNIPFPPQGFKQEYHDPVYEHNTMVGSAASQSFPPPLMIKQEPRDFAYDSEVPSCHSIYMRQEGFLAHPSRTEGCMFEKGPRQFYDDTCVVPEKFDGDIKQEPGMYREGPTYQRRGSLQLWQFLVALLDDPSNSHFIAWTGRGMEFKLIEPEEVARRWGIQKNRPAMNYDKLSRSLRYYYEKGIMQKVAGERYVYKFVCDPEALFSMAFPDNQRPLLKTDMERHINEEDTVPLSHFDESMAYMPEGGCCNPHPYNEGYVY
# SPIB, sequence (Q01892 whole entry): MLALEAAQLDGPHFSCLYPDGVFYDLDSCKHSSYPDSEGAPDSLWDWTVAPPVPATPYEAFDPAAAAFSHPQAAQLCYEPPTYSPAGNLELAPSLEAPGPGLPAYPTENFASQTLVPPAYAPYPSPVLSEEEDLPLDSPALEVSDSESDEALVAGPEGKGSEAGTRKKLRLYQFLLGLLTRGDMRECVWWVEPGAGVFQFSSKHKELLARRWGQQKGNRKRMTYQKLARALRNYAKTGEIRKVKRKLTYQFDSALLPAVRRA
# ELF1, sequence (P32519 whole entry): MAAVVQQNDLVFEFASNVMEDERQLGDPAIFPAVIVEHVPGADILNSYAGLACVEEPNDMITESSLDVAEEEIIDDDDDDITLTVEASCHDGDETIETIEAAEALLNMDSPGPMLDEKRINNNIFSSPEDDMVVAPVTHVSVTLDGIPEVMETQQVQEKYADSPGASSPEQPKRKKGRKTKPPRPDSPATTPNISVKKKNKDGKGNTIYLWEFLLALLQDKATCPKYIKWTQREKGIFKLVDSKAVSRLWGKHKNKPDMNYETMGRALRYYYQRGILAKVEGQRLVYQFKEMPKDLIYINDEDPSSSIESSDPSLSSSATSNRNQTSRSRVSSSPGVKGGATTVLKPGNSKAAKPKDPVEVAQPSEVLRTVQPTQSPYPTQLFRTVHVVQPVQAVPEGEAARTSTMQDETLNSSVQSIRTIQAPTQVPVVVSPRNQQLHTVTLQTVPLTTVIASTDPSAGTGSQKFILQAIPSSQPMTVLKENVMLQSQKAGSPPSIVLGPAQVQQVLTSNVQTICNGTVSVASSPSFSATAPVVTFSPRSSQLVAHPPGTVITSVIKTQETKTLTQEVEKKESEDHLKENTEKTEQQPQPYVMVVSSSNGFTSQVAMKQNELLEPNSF
# ELF4, sequence (Q99607 whole entry): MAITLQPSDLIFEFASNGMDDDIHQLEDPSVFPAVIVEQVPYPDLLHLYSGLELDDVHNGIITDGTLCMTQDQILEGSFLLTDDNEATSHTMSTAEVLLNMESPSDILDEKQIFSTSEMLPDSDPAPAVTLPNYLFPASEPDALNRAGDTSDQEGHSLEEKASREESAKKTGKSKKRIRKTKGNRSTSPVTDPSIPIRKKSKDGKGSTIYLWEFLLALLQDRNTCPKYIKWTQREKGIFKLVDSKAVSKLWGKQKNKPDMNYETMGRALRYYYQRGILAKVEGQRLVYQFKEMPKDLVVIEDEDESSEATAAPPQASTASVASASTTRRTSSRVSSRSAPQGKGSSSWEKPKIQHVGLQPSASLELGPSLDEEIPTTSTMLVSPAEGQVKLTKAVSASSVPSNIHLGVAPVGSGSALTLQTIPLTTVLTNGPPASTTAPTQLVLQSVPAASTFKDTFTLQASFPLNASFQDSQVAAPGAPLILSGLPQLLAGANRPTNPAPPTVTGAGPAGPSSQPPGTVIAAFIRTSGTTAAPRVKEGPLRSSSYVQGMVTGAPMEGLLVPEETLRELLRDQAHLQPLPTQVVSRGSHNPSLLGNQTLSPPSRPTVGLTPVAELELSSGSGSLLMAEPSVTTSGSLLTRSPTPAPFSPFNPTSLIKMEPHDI
# ETV5, sequence (P41161 whole entry): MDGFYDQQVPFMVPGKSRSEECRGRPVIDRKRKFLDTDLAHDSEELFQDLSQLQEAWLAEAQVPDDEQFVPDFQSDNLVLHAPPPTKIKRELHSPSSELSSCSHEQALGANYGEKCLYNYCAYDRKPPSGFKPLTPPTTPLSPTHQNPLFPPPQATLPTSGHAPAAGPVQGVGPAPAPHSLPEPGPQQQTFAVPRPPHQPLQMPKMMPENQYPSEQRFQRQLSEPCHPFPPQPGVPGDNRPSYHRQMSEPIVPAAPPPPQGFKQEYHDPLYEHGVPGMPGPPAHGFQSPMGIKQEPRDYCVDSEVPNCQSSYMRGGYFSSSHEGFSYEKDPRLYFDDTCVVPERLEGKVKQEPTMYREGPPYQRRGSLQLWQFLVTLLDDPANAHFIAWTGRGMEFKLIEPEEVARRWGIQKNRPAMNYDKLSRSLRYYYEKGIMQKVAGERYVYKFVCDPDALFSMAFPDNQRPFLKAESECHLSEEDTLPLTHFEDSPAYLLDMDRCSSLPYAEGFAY
# HSF1, sequence (Q00613 whole entry): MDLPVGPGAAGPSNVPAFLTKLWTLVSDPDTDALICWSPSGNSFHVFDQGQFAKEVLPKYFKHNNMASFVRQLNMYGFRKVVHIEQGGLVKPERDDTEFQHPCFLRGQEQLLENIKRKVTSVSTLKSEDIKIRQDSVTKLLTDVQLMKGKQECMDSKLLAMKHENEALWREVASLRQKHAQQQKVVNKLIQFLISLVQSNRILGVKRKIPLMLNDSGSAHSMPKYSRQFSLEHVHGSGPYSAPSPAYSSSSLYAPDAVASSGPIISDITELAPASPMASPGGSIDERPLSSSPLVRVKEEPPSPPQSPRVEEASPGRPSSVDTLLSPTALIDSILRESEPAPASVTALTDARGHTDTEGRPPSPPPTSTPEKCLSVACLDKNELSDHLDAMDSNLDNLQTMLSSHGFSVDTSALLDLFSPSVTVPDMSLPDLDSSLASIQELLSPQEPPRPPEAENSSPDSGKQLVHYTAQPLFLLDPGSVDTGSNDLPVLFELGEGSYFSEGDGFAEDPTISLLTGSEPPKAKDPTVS
sequence,measurement,setting,value
TTTGTG,binding signal,FLI1,"1.31 fold enrichment (6-mer frequency, TF over GST control)"
same,binding signal,ELK1,"1.2 fold enrichment (6-mer frequency, TF over GST control)"
same,binding signal,GABPA,"1.13 fold enrichment (6-mer frequency, TF over GST control)"
same,binding signal,ERG,"1.14 fold enrichment (6-mer frequency, TF over GST control)"
same,binding signal,ELF1,"1.09 fold enrichment (6-mer frequency, TF over GST control)"
same,binding signal,EHF,"1.15 fold enrichment (6-mer frequency, TF over GST control)"
same,binding signal,SPI1,"1.12 fold enrichment (6-mer frequency, TF over GST control)"
same,binding signal,SPIB,"1.09 fold enrichment (6-mer frequency, TF over GST control)"
same,binding signal,ELK3,"1.17 fold enrichment (6-mer frequency, TF over GST control)"
same,binding signal,FEV,"1.23 fold enrichment (6-mer frequency, TF over GST control)"
same,binding signal,ETV5,"1.17 fold enrichment (6-mer frequency, TF over GST control)"
same,binding signal,HSF1,"1.12 fold enrichment (6-mer frequency, TF over GST control)"
same,binding signal,SPIC,"1.15 fold enrichment (6-mer frequency, TF over GST control)"
same,binding signal,ELF4,"1.19 fold enrichment (6-mer frequency, TF over GST control)"
same,binding signal,ELK4,"1.38 fold enrichment (6-mer frequency, TF over GST control)"
same,binding signal,ETV2,"1.25 fold enrichment (6-mer frequency, TF over GST control)"
same,binding signal,ELF3,"1.27 fold enrichment (6-mer frequency, TF over GST control)"
same,binding signal,CRX,"1.29 fold enrichment (6-mer frequency, TF over GST control)"
same,binding signal,ETV1,"1.1 fold enrichment (6-mer frequency, TF over GST control)"
